# Experimental data reported in PubChem BioAssay (Tox21).
# Inconclusive results are not listed. Entries that show only a call come without a potency. Values without a mark were called inactive. The source made the active and inactive calls. Unless noted, calls follow the shape of the dose curve; as a rule, active = well fitted curve in the direction sought with a large enough effect in the repeat runs; inconclusive = weak or mixed curves; inactive = no such curve, though single readings can be large; an effect the other way counts as inactive or inconclusive.
# Key:
# [1] = qHTS assay to identify small molecule antagonists of the estrogen related receptor (ERR) signaling pathway from Tox21 library - cell viability counter screen (AID 1224834); also: nearly all actives have a fitted effect of over 30% in size
# Procedure, shortened: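 Counter screen run in ERR cells (2,000 cells/well): cells pre-incubated 6 h, then treated with compounds for 17.5 h at 37 C. Fluorescence was read 30 min after CellTiter-Fluor addition.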
# [2] = biological target: Luciferin 4-monooxygenase (Photinus pyralis) (UniProt P08659); test: qHTS assay to identify small molecule inhibitors of firefly luciferase (AID 1224835); also: nearly all actives have a fitted effect of over 25% in size; also: potency is read from the fitted curve at half-maximal effect
# Procedure, shortened: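 Inhibition of purified Photinus luciferase is measured by luminescence. Substrate levels (D-luciferin, ATP) sit at their KM values. Each compound is tested in a concentration series.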
# [3] = qHTS assay to identify small molecule agonists of the constitutive androstane receptor (CAR) signaling pathway - cell viability counter screen (AID 1224836); also: series mostly up to about 92 µM; nearly all actives have a fitted effect of over 45% in size
# Procedure, shortened: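 Fluorescence from CellTiter-Fluor indicates live cells after 23 h exposure. The human hepatoma line expresses hCAR and a CYP2B6-2.2kb reporter. Incubation medium contains 0.75 uM PK11195 (final).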
# [4] = biological target: Nuclear receptor subfamily 1 group I member 3 (Homo sapiens) (UniProt Q14994); test: qHTS assay to identify small molecule antagonists of the constitutive androstane receptor (CAR) signaling pathway (AID 1224838); also: nearly all actives have a fitted effect of over 40% in size
# Procedure, shortened: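 Inhibition of CITCO-driven (50 nM final) CYP2B6 reporter expression is measured in HepG2 cells stably carrying hCAR. Fifteen compound concentrations are applied for 24 h at 37 C, followed by luciferase luminescence.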
# [5] = biological target: Nuclear receptor subfamily 1 group I member 3 (Homo sapiens) (UniProt Q14994); test: qHTS assay to identify small molecule agonists of the constitutive androstane receptor (CAR) signaling pathway (AID 1224839); also: nearly all actives have a fitted effect of over 15% in size; also: potency is read from the fitted curve at half-maximal effect
# Procedure, shortened: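 Stable hCAR/CYP2B6-2.2kb HepG2 line in DMEM with 10% FBS; compounds (15 concentrations) and 0.75 uM PK11195 final, 24 h at 37 C/5% CO2, then ONE-Glo luminescence after 30 min.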
# [6] = qHTS assay to identify small molecule antagonists of the estrogen related receptor signaling pathway with the pleiotropic PPARgamma coactivator (PGC) from Tox21 10K library - cell viability counter screen (AID 1224840; active = well fitted cell-killing curve with a large enough effect in the repeat runs, not every such curve was filed as active; also: nearly all actives have a fitted effect of over 40% in size)
# Procedure, shortened: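 Readout: fluorescence intensity from CellTiter-Fluor after 30 min at 37 C/5% CO2. Preceded by 17.5 h treatment of PGC/ERR cells with DMSO-dissolved compounds, added 6 h post-seeding.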
# [7] = qHTS assay to identify small molecule antagonists of the estrogen related receptor signaling pathway with the pleiotropic PPARgamma coactivator (PGC) from Tox21 10K library (AID 1224841; call rule not given here; also: series mostly up to about 92 µM; actives are mostly falling curves and most rising ones were filed inactive; nearly all actives have a fitted effect of over 50% in size)
# Procedure, shortened: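 One-Glo luminescence, measured after half an hour at room temperature, quantified reporter output of PGC/ERR cells. These had been plated at 2,000 per well, incubated 6 h, dosed with compounds in DMSO, then kept 18 h at 37 C.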
# [8] = qHTS assay to identify small molecule agonists of the estrogen related receptor signaling pathway with the pleiotropic PPARgamma coactivator (PGC) from Tox21 10K library (AID 1224842); also: nearly all actives have a fitted effect of over 15% in size; also: potency is read from the fitted curve at half-maximal effect
# Procedure, shortened: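 Luminescence from One-Glo (30 min, room temperature) measured after PGC/ERR cells had 18 h at 37 C with pinned compound (23 nL in DMSO). Cells had been seeded at 2,000 per well and pre-incubated 6 h.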
# [9] = qHTS assay to identify small molecule antagonists of the constitutive androstane receptor (CAR) signaling pathway - cell viability counter screen (AID 1224837); also: series mostly up to about 92 µM; nearly all actives have a fitted effect of over 45% in size
# Procedure, shortened: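 CITCO at 50 nM final was added alongside compounds (15 concentrations) to double-stable hCAR/CYP2B6-2.2kb HepG2 cells. Following 23 hr at 37 C, cell viability was quantified by CellTiter-Fluor fluorescence intensity.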
# [10] = biological target: Thyrotropin receptor (Homo sapiens) (UniProt P16473); test: qHTS assay to identify small molecule agonists of the thyroid stimulating hormone receptor (TSHR) signaling pathway (AID 1224843; calls by dose curve; also: nearly all actives have a fitted effect of over 45% in size; also: potency is read from the fitted curve at half-maximal effect)
# Procedure, shortened: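 A cell-based cAMP HTRF format was run in TSHR-transfected HEK293 cells, 800 per well. Treatment: 30 min, room temperature. Detection: 1 h with labelled cAMP and anti-cAMP cryptate. Concentration-response over 15 points, three replicates.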
# Sequence of Luciferin 4-monooxygenase (Photinus pyralis) (P08659 whole entry, looked up): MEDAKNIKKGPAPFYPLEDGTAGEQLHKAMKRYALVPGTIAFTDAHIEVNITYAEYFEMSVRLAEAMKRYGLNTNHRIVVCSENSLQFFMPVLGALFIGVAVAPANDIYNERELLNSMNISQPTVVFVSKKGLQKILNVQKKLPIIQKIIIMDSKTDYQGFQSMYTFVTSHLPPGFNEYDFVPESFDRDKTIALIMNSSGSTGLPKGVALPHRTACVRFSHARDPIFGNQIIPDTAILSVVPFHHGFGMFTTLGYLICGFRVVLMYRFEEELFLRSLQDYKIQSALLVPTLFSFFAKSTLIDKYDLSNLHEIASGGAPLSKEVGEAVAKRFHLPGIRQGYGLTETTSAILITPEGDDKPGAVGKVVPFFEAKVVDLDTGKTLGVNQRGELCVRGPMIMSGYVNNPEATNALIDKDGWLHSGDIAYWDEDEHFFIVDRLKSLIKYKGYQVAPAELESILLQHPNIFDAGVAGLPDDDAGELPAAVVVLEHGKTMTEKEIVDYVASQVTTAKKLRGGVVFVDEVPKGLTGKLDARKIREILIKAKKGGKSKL
# Sequence of Nuclear receptor subfamily 1 group I member 3 (Homo sapiens) (Q14994 whole entry, looked up): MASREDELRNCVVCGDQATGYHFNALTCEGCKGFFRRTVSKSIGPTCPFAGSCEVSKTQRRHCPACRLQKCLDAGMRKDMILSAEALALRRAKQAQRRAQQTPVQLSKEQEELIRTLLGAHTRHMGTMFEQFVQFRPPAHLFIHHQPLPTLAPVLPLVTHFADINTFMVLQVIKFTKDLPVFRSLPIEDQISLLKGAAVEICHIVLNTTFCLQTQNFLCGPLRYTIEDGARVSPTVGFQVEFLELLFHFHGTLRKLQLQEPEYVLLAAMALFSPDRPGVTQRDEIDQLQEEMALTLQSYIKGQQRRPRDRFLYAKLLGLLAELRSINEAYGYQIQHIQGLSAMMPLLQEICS
# Sequence of Thyrotropin receptor (Homo sapiens) (P16473 whole entry, looked up): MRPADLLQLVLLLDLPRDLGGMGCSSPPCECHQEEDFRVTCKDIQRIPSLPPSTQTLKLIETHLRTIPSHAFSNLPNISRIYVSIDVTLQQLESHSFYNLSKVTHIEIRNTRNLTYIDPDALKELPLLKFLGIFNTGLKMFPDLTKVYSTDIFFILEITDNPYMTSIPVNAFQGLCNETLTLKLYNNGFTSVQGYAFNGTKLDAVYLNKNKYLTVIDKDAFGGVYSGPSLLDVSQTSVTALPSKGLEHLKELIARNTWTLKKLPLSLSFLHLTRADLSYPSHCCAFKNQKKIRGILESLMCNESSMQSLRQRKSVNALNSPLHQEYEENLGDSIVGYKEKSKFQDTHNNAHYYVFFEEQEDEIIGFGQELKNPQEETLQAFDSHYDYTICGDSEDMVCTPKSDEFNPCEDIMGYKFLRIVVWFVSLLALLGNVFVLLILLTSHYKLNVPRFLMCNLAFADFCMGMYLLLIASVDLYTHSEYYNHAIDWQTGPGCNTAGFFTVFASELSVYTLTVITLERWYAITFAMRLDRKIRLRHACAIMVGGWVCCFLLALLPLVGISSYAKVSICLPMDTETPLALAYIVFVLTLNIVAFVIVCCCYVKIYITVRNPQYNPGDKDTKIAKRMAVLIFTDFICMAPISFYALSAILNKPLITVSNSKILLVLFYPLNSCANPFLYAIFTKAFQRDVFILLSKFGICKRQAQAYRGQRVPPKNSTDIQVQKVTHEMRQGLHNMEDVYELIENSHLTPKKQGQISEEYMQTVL
Compound,Potency [1],Potency [2],Potency [3],Potency [4],Potency [5],Potency [6],Potency [7],Potency [8],Potency [9],Potency [10]
CC(C)N=C=NC(C)C,inactive,inactive,inactive,inactive,inactive,inactive,inactive,inactive,,
CCOc1ncc(F)c(=O)[nH]1,inactive,inactive,inactive,,,inactive,,,inactive,inactive
O=C(NS(=O)(=O)/C=C/c1ccccc1)c1ccc(F)cc1Cl,inactive,inactive,inactive,inactive,inactive,inactive,inactive,13.7 µM (active),,inactive
Cc1ccc(S(=O)(=O)NC(=O)NC2CCCCC2)cc1,inactive,inactive,inactive,,,inactive,,,inactive,inactive
NC(=O)CCCCC(N)=O,inactive,inactive,inactive,inactive,inactive,inactive,,,,inactive
CNCc1ccc(NC(=O)c2c[nH]c3c2C(=O)CCC3)cc1,inactive,inactive,inactive,inactive,1.72 µM (active),inactive,inactive,inactive,,inactive
O=C1OC(=O)c2c(Br)c(Br)c(Br)c(Br)c21,inactive,inactive,inactive,inactive,inactive,inactive,,,,inactive
CS(=O)(=O)c1ccc([C@@H](C[C@H]2CCC(=O)C2)C(=O)Nc2cnccn2)cc1Cl,inactive,inactive,inactive,inactive,inactive,inactive,,,,inactive
SCCc1cnccn1,inactive,inactive,inactive,inactive,,inactive,inactive,inactive,,inactive
O=C(O)CCC(=O)c1ccc(-c2ccccc2)cc1,inactive,6.92 µM (active),inactive,inactive,inactive,inactive,,,,inactive
O=C(O)CN1C(=O)c2cccc3cccc(c23)C1=O,inactive,inactive,inactive,inactive,inactive,inactive,inactive,inactive,,inactive
CCCCC[C@H](O)/C=C/[C@H]1[C@H](O)CC(=O)[C@@H]1C/C=C\CCCC(=O)O,inactive,inactive,inactive,inactive,,inactive,,,,0.0266 µM (active)
COC(=O)CC(C(C)=O)C(=O)OC (configuration not stated),inactive,inactive,inactive,inactive,,inactive,,,,inactive
NC(=O)c1ccccc1[N+](=O)[O-],inactive,inactive,inactive,,,inactive,,,inactive,inactive
O=C1NC(=O)c2cccc3cccc1c23,inactive,inactive,inactive,inactive,,inactive,,,,inactive
O=S(=O)(O)CO,inactive,inactive,inactive,inactive,inactive,inactive,,,,inactive
CC(C)OC(=O)c1ccccc1C(=O)OC(C)C,inactive,inactive,inactive,inactive,,inactive,,,,inactive
CCC(CO)(CO)[N+](=O)[O-],inactive,inactive,inactive,inactive,inactive,inactive,inactive,inactive,,inactive
CC(=O)c1ccc[nH]1,inactive,inactive,inactive,,,inactive,,,inactive,inactive
COc1ccc(CCN(C)CCCN2CCc3cc(OC)c(OC)cc3CC2=O)cc1OC,inactive,inactive,inactive,inactive,inactive,inactive,,,,
O=C(O)CCS,inactive,inactive,inactive,inactive,,inactive,inactive,inactive,,inactive
CCCCCCCC/C=C\CCCCCCCC(=O)OCCO,inactive,inactive,inactive,,,inactive,,,inactive,inactive
Cc1c[nH]c2ccccc12,inactive,inactive,inactive,inactive,inactive,inactive,,inactive,,inactive
O=P(O)(O)Oc1ccccc1,inactive,inactive,inactive,,,inactive,,,inactive,inactive
CCCCOC(=O)CCCCC(=O)OCCCC,inactive,inactive,inactive,,,inactive,inactive,inactive,,
CCOC(=O)c1c(N)sc2c1CCN(Cc1ccccc1)C2,inactive,inactive,inactive,inactive,inactive,inactive,,,,inactive
